From PubChem
In the library only some 21% were active in any assay of this set; here they are far more common.
Cycloheximide cs = counter-screen for Shiga toxin inhibitors: cycloheximide protein synthesis inhibition; hit rate 12% among 300,000; max response, %; cell reporter, cycloheximide protein synthesis inhibition counterscreen; in the data active means max response mostly above about 13%, no sharp cut-off; inactive means mostly below about 14%; further: read at 38.3 µM for the half of the compounds with a filed dose; 0% is about no effect
Shiga inhibitor = Shiga toxin inhibition. Vero cells, Shiga toxin protein synthesis inhibition reporter. inhibition, % at 38.7 µM. hit rate 9.2% among 290,000; in the data active means inhibition mostly above about 28%, no sharp cut-off; inactive means mostly below about 43%; further: 0% is about no effect
FBPA Giardia inh = inhibitors of Giardia lamblia fructose-1,6-bisphosphate aldolase; A8B2U2; Potency, µM (doses to about 59.6 µM), for the others: top-dose activity, negative = inhibition, most hits filed as inhibitors; hit rate 0.71% among 290,000; purified Giardia FBPA; AID 2451; further: potency means the concentration at half of the fitted maximal effect; on the % scale 0 is the no-effect control and ±100 the full control effect; nearly all actives have a fitted effect of over 55% in size
Target sequence (A8B2U2 whole entry, looked up): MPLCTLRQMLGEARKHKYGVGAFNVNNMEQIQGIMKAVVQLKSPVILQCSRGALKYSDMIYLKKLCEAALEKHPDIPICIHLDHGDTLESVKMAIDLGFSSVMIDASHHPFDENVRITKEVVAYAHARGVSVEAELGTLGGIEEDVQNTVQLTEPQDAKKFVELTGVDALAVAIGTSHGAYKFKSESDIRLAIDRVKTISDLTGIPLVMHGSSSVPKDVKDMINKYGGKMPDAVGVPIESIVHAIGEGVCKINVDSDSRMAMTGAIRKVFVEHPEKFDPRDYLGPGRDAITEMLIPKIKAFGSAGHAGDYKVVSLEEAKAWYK
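Giardia FBPA (40 nM reagent) was preincubated 10 min at RT with compound (up to 57.5 uM final), then substrate plus GAPDH/TPI/NAD/arsenate coupling system with diaphorase/resazurin was added; resorufin fluorescence (525/598 nm) was read after 20 min.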
NS1 function inh = influenza NS1 inhibition. AID 2326. Potency, µM (doses to about 46.1 µM), inactives show at the top dose activity, positive = more growth. hit rate 0.4% among 270,000; calls by dose curve; further: potency means the concentration at half of the fitted maximal effect; actives are rising curves; nearly all actives have a fitted effect of over 50% in size
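Growth recovery, yeast-based: influenza A NS1 expressed in S. cerevisiae causes slow growth, and suppressors are detected by OD600. The parent strain without NS1 is used as positive control.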
Pf growth 96h = P. falciparum growth inhibition at 96 hours. Potency, µM (series often up to 28.7 µM), for the others: at the top dose activity change, negative = inhibition, hits mostly inhibitors. hit rate 6.9% among 320,000. P. falciparum luciferase reporter growth, 96 h; further: potency means the concentration at half of the fitted maximal effect; on the % scale 0 is the no-effect control and ±100 the full control effect
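Plates of compound plus infected erythrocytes (2% hematocrit, 0.05% parasitemia final) incubate 96 hours, 37 C, 5% CO2. Detection reagent added; reduced luminescence from the parasites' luciferase reporter flags inhibition.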
Pf growth 48h = inhibits P. falciparum growth in the first generation, 48 h | P. falciparum luciferase growth in erythrocytes, 48 h | Potency, µM (doses to about 28.7 µM), without a hit: top-dose activity change, negative = inhibition, usual class: inhibitors | hit rate 5.9% among 310,000 | AID 504832; further: potency means the concentration at half of the fitted maximal effect; on the % scale 0 is the no-effect control and ±100 the full control effect
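Here the parasites carry a stable luciferase gene and grow inside erythrocytes in Albumax-based RPMI medium with compound for one erythrocytic cycle. Activity is scored as loss of luminescent signal.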
* hit, by the source's call; ? = inconclusive; / = no result given; ! = not confirmed by another sample; [ ] = remark or other dose. Unless noted, the call rests on the fitted dose curve; in most records, active means well fitted curve in the direction sought with a large enough effect; inconclusive means small, poorly fitted or top-dose-only effect, or another doubt; inactive means no such curve, though single readings can be large; an effect the other way counts as inactive or inconclusive.

SMILES	Cycloheximide cs	Shiga inhibitor	FBPA Giardia inh	NS1 function inh	Pf growth 96h	Pf growth 48h
CCOC(=O)C1=C(COC(=O)CCc2ccccc2)NC(=O)NC1C (stereo not given)	/	/	/	/	-15%	-24%
C#CCOCCOCCOCCNc1nc(N2CCN(C(=O)[C@H]([C@@H](C)CC)n3cc(CCCN=C(N)N)nn3)CC2)nc(N2CCN(C(=O)[C@H](CCCCN)n3cc(CCCC)nn3)CC2)n1	-4	-13	-4%	-41%	12µM*	?
COc1ccccc1COC(=O)C(NC(=O)c1ccc(C)cc1)C(C)C (stereo not given)	/	/	/	/	-6%	16%
CN(C)c1cccc(C(=O)n2cc(C(=O)c3cc(F)ccc3O)cn2)c1	20	97*	16%	-38%	-4%	68%
COC(=O)Nc1ccc2c(c1)N(C(=O)CCN1CCN3CCCC3C1)c1ccccc1S2 (stereo not given)	-2	-5	-18%	-11%	?	?
Cc1cc(C)c2[nH]c(=O)c(C(c3nnnn3Cc3ccc4c(c3)OCO4)N3CCC(C)CC3)cc2c1 (stereo not given)	-2	-5	0%	-12%	/	13µM*
Cc1cccc(N2CCC(N=CN(C)C)=N2)c1	41*	100*	-15%	/	6%	46%
CCOC(=O)c1cc2sccc2n1CC(=O)N1CCCc2ccccc21	13	28	-2%	-5%	52%	?
Cc1c(C(=O)Nc2ccc(S(=O)(=O)N(C)C3CCN(C)CC3)cc2)oc2ccccc12	/	/	/	/	?	4.7µM*
Cc1cc(Cl)ccc1OCCCC(=O)Nc1cccnc1	-4	-9	2%	-135%	/	1%
OC1CCN(C(=S)Nc2ccc(Oc3ccccc3)cc2)CC1	13	9	-2%	-4%	0%	-1%
O=C(CSc1ccccc1Cl)c1ccco1	26*	49	-9%	-3%	37%	52%
O=C(NCc1ccccn1)c1ccc2nc(C3CCCCC3)oc2c1	22*	32*	8%	-17%	?	42%
CC(C)COc1ccc(C(=O)Nc2ccc(NC(=O)c3ccco3)cc2)cc1	0	-7	/	6%	-2%	13%
CC1(C)C(=O)OC(c2cc(Br)ccc2O)C(C)(C)C1=O (stereo not given)	0	-14	0%	-5%	31%	12µM*
O=C(c1cc(-c2ccco2)on1)N1CCCc2ccccc21	16*	105*	7%	-49%	-19%	51%
Cc1ccc(OCCOC(=O)c2cc(S(=O)(=O)N3CCCCC3)ccc2N2CCOCC2)cc1	/	/	/	/	13µM*	?
Cc1ccc(CN2CCC(=O)N2)cc1	-3	15	-24%	7%	0%	-1%[0.00184 µM]
CCOc1ccc(S(=O)(=O)NN=C2CCN(C(C)=O)CC2)cc1	28	36	4%	/	1%	13%
Cc1ccc(NC(=O)NCCc2ccc(S(N)(=O)=O)cc2)cc1	-3	-19	2%	-1%	?	-5%
Cc1ccnc(N2CCC(C(=O)Nc3ccc4c(c3)CCC4)CC2)n1	-1	28	-3%	2%	-2%	-15%
CCOC(=O)c1sc(NC(=O)C2CC(=O)N(c3ccc(OCC)cc3)C2)nc1C (stereo not given)	-2	-5	/	0%	-6%	31%
Cc1ccc(NC(=S)NC2CCCCC2)cc1S(=O)(=O)N(C)C	32*	125*	-27%	-3%	7%	-21%
Clc1cccc(N2CCN(Cc3ccc(Br)o3)CC2)c1	0	-2	?	-27%	19%	30%
Cc1ccc2c(c1)nnn2C1CCN(CC(=O)N2c3ccccc3CC2C)CC1 (stereo not given)	-5	-11	/	-20%	-7%	?
SMILES	Cycloheximide cs	Shiga inhibitor	FBPA Giardia inh	NS1 function inh	Pf growth 96h	Pf growth 48h
CCc1cccc2sc(N(CCCN3CCOCC3)C(=O)CS(=O)(=O)c3ccccc3)nc12	/	/	/	/	?	9.3µM*
O=C(Nc1ccc(S(=O)(=O)N2CCCCC2)cc1)C1CCCN(C(=O)c2ccc(Cl)cc2)C1 (stereo not given)	-4	7	-2%	?	12µM*	?
CC1CC(C)CN(Cc2nc(N)nc(Nc3ccc4ccccc4c3)n2)C1 (stereo not given)	2	4	-19%	-9%	/	12µM*
CC1(C)Cc2c(cnn2-c2ccccc2)C(NC(=O)c2ccc[n+]([O-])c2)C1 (stereo not given)	9	-22	/	21%	9%	5%
CCCC[C@@H]1C[C@H]1C(NC(=O)c1cccnc1)c1ccc(Cl)cc1 (stereo not given in full)	/	/	-3%	/	/	/
Cc1ccc(NC(=S)NCC2CCCO2)cc1 (stereo not given)	26	43	0%	2%	16%	/
O=C(/C=C/c1ccc(Cl)cc1)NC(=S)Nc1ccc(C(=O)O)cc1	-2	-6	-1%	1%	-9%	/
N=C(N)SCCN1CCCCC1	/	/	/	-6%	/	/
Cc1cccc(Cn2c(=O)n(CCCC(=O)NCc3ccco3)c(=O)c3ccccc32)c1	-2	-15	-1%	12%	5%	?
Cc1nc2ccccc2nc(=O)c1NNc1ccccc1	20*	23*	3%	-3%	6.7µM*!	87%
C/C(=N\NC(=O)c1ccc(N2CCCC2=O)cc1)c1ccccc1	-1	17	2%	-7%	60%	15%
O=C(COc1ccc2ccc(=O)oc2c1)Nc1c(Cl)cccc1C(F)(F)F	-3	-2	/	12%	7%	1%
COc1ccc(-c2cc(=O)oc3c(C)c(OCC(=O)Nc4cccnc4)ccc23)cc1	11	-2	6%	1%	27%	4%
CCOC(=O)c1c[nH]c2ccc3ccccc3c2c1=O	1	19	-5%	-17%	4.7µM*	?
CC(C)CNC(=O)C1CCCN(C(=O)NCc2ccccc2)C1 (stereo not given)	-1	-12	2%	-1%	4.7µM*	4%
Cc1cc(C(=O)Oc2cccnc2)ccc1[N+](=O)[O-]	8	-3	1%	-12%	3.7µM*	5%
CCN(CC)CCn1nc2c3c(cccc3c1=O)-c1ccccc1-2	-2	-20	-4%	-4%	19%	4.1µM*
CC(=O)N(/N=C1\Sc2ccccc2C1=O)c1ccccc1C	68*	91*	/	-50%	7%	25%
COc1ccc(Nc2cc(C)nc3ncnn23)c(OC)c1	-3	-5	0%	?	2.9µM*	/
